Screening results deposited in PubChem by several laboratories.
Shown are actives, neighbours in structure and some others; about 1.4% of the full set was active somewhere.
MEX-5 binding = C. elegans MEX-5 TCR-2 RNA binding activity. Q9XUB2. AID 1832. 300,000 compounds, 0.38% hits. activity score (negative = inhibition of binding), % at 10 µM. MEX-5/FITC-TCR2 RNA binding, fluorescence polarization; active compounds read low;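 active means inhibition past about -25% in most replicates, and total fluorescence under double the plate's negative control median, limit read from the data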
BCLXL inh = blocks human Bcl-xL binding to Bim BH3 peptide; AID 2129; GST-Bcl-xL / FITC-Bim BH3 peptide fluorescence polarization; 320,000 compounds, 0.7% hits; Q07817; inhibition, % at 10.9 µM;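 active means inhibition above the mean of all tested compounds plus 3 SD, cutoff set per campaign, cut at about 30% in these data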;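 further: inhibitors lower millipolarization by displacing the labeled peptide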
Target sequence (Q07817 whole entry, looked up): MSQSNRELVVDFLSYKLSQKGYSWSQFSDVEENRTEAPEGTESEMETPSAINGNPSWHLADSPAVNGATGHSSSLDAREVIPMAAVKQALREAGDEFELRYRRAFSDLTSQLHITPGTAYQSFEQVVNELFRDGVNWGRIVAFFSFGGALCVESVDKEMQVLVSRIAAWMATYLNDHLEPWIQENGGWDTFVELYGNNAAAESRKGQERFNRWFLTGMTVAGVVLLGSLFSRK
GLD-1 RNA inh = GLD-1-TGE RNA interaction inhibition (C. elegans); Q17339; inhibition, % at 5.96 µM; 320,000 compounds, 0.44% hits; purified GLD-1 + fluorescein TGE RNA, fluorescence polarization;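 active means percent inhibition above a per-plate cutoff, the plate mean of test compounds plus 3 SD, cut at about 30% in these data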
eLon inh = inhibits E. coli Lon protease. P0A9M0. purified E. coli Lon protease, fluorescence polarization. inhibition, % at 7.94 µM. 360,000 compounds, 0.42% hits. AID 602123; in the data active means inhibition above about 13%, passing the limit was not always enough
MCL1 BIM primary = inhibitors of human MCL1 binding to BIM-BH3 peptide; Q07820; GST-MCL1 / FITC-Bim-BH3 fluorescence polarization; inhibition, % at 10.9 µM; 320,000 compounds, 0.68% hits; AID 2057;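 active means inhibition above the mean inhibition of all tested compounds plus 3 SD, set per campaign, cut at about 40% in these data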;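 further: higher means more loss of mP so more displacement of Bim peptide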
Target sequence (Q07820 whole entry, looked up): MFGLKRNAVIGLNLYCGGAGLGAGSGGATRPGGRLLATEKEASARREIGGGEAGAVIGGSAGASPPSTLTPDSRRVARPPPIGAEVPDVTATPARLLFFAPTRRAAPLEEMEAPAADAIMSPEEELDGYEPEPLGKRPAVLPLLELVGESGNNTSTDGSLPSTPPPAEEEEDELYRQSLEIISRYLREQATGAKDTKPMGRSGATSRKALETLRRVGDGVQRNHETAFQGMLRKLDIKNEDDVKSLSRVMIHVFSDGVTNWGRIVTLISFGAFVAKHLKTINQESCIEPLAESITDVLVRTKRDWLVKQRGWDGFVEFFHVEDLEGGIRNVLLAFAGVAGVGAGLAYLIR
E coli Lon conf = E. coli Lon inhibition confirmation; shares compounds with eLon inh; 1,400 compounds, 31% hits; purified E. coli Lon, fluorescence polarization; AID 602230; inhibition, % at 7.94 µM; in the data active means inhibition above about 16%
Of the large screens only hits and unclear results are named; the others gave an inactive call (follow-up assays come after a bar, where shown).

N#Cc1ccc(-c2nc3ccc(Cl)cn3c2Cc2ccccc2C(F)(F)F)cc1	none (no result: MEX-5 binding, BCLXL inh, GLD-1 RNA inh, MCL1 BIM primary)
Cc1cc(C)c(Cn2c(=O)n(CCCC(=O)NCc3ccco3)c(=O)c3ccccc32)c(C)c1	eLon inh 18 | E coli Lon conf inactive
O=C(O)c1cc(N2N=C(C(F)(F)F)/C(=C/C=C/c3ccco3)C2=O)ccc1Cl	eLon inh 28 (no result: MEX-5 binding, BCLXL inh, GLD-1 RNA inh, MCL1 BIM primary) | E coli Lon conf inactive
CC(C)[C@H](NC(=O)OCc1ccccc1)C(=O)NC(C=O)Cc1ccccc1 (some centres not stated)	eLon inh 55 (no result: MEX-5 binding) | E coli Lon conf 59
Cc1nc2ccccc2n1/N=C/c1ccc([N+](=O)[O-])o1	none
O=C(CSc1ccc2c(c1)OCCO2)N1CCN(c2ccccc2O)CC1	eLon inh 20.2 (no result: MEX-5 binding, BCLXL inh, GLD-1 RNA inh, MCL1 BIM primary) | E coli Lon conf inactive
O=C1Nc2ccc(Br)cc2/C1=C/c1ccc(C(=O)O)cc1	none (no result: eLon inh)
COc1c(Br)cc(/C=N/n2c(-c3ccccc3)n[nH]c2=S)c(O)c1Br	eLon inh 19 | E coli Lon conf inactive
Cc1cccc(C)c1NC(=O)COC(=O)c1c2c(nc3ccccc13)/C(=C\c1ccc3c(c1)OCO3)CCC2	BCLXL inh 194, GLD-1 RNA inh 182, eLon inh active, MCL1 BIM primary active (no result: MEX-5 binding) | E coli Lon conf 74
Cc1ccc2nc(N3CCN(C)CC3)c(C=O)c(=O)n2c1	BCLXL inh 34.4, eLon inh 63.6 | E coli Lon conf inactive
S=c1[nH]nc(-c2ccccn2)n1/N=C/c1ccc(Cl)cc1	eLon inh 18.0 | E coli Lon conf inactive
Cc1cccc(C)c1OCc1cc(C(=O)N2CCC(c3ccccc3)CC2)no1	eLon inh 20.9 | E coli Lon conf 16.8
COc1ccc(C(NC(=O)C2CCN(Cc3ccc(Oc4ccccc4)cc3)CC2)c2ccccc2C)cn1 (configuration not stated)	eLon inh 15.2 (no result: MEX-5 binding, BCLXL inh, GLD-1 RNA inh, MCL1 BIM primary) | E coli Lon conf inactive
CC1=C2C3OC(=O)C(C)C3CCC2(C)C=CC1=NO (configuration not stated)	none (no result: MEX-5 binding, BCLXL inh, GLD-1 RNA inh, MCL1 BIM primary)
C=CCn1c(=NC(=O)c2ccc(S(=O)(=O)N3CCCc4ccccc43)cc2)sc2cc(S(N)(=O)=O)ccc21	none
CCc1nnc(SCC(=O)Nc2ccc3ccccc3c2)n1N	none (no result: MEX-5 binding, BCLXL inh, MCL1 BIM primary)
COC(=O)N1CCCC(c2cc(C(=O)Nc3ccccc3Cl)no2)C1 (configuration not stated)	eLon inh 52.2 (no result: MEX-5 binding, BCLXL inh, GLD-1 RNA inh, MCL1 BIM primary) | E coli Lon conf inactive
Nc1ccccc1C(=O)NN=Cc1cccnc1	eLon inh 21 (no result: MEX-5 binding, BCLXL inh, GLD-1 RNA inh, MCL1 BIM primary) | E coli Lon conf inactive
CCOC(=O)C1=C(C)NC2=C(C(=O)CC(C)(C)C2)C1c1cccc(C)n1 (configuration not stated)	none
Cc1ccsc1C1Nc2ccc3ncccc3c2C2=C1C(=O)CC(C)(C)C2 (configuration not stated)	eLon inh 22 | E coli Lon conf inactive
Cc1ccc2c(c1)-c1ccccc1S(=O)(=O)N2	none
Nc1ccc2c(c1)-c1ccccc1S(=O)(=O)N2	MEX-5 binding -41, eLon inh 17 | E coli Lon conf inactive
CC[C@]1(C(=O)OC)[C@H]2C(=O)N(C)C(=O)[C@H]2[C@H]2CN=C(SCc3ccc(C)cc3)N21	none (no result: MEX-5 binding, BCLXL inh, GLD-1 RNA inh, MCL1 BIM primary)
Cc1ccc2nc(N3CCN(c4ccccc4)CC3)c(C=O)c(=O)n2c1	none
CCN1CCN(c2nc3ccccn3c(=O)c2C=O)CC1	BCLXL inh 30.8, eLon inh 20.2 | E coli Lon conf inactive
O=CNCCCc1nc2ccccc2n1CCc1ccccc1	eLon inh 18 (no result: BCLXL inh, GLD-1 RNA inh, MCL1 BIM primary) | E coli Lon conf inactive
CCN(CC)S(=O)(=O)c1ccc2nnn(OCC(=O)Nc3cccc(C#N)c3)c2c1	eLon inh 18 | E coli Lon conf inactive
Nc1ccc2nc(CCCCCCc3nc4ccc(N)cc4[nH]3)[nH]c2c1	none
Cc1cccc(N2N=C(C(=O)O)CCC2=O)c1	eLon inh 37 | E coli Lon conf inactive
O=c1[nH]cnc2sc3c(c12)CCN(Cc1ccccc1)C3	BCLXL inh 33, eLon inh 25 | E coli Lon conf inactive
O=C(CCNC(=O)C1CCN(S(=O)(=O)c2ccc(F)cc2)CC1)NCc1ccccc1Cl	eLon inh 16.9 | E coli Lon conf inactive
O=c1nc2ccccc2c(NS(=O)(=O)c2ccccc2)n1-c1ccccc1	eLon inh 61 | E coli Lon conf inactive
O=C(CSc1n[nH]c(=O)[nH]c1=O)Nc1cccc(S(=O)(=O)N2CCOCC2)c1	none
COc1c(O)cccc1[C@@H](O)C1CCN(CCc2ccc(F)cc2)CC1	MEX-5 binding -29, BCLXL inh 41, GLD-1 RNA inh 58, eLon inh 35 | E coli Lon conf inactive
CC(C)CCNC(=O)C(=O)NCC1OCCCN1S(=O)(=O)c1cccs1 (configuration not stated)	none
COc1ccc(NC(=O)NC2(C(=O)N3CCOCC3)CCCCC2)cc1	none
CCn1c2ccccc2c2cc(N)ccc21	none
COCCn1c2nc(=O)n(-c3ccccc3)c(=O)c-2nc2ccccc21	eLon inh active (no result: MEX-5 binding, BCLXL inh, GLD-1 RNA inh, MCL1 BIM primary) | E coli Lon conf active
CC(C)Cc1nnc(NC(=O)CCC(=O)N2CCC(C)CC2)s1	none
Cc1cc2oc(=O)cc(CN3CCN(Cc4ccccc4)CC3)c2cc1Cl	eLon inh 21.2 | E coli Lon conf inactive
C=CC[C@@H](CC(=O)N(CCO)Cc1ccccc1)C(=O)N[C@@H](COC(=O)[C@H](CC=C)CC(=O)OC(C)(C)C)Cc1c[nH]c2ccccc12	none (no result: MEX-5 binding, BCLXL inh, MCL1 BIM primary)
O=C(c1ccco1)[C@@H]1[C@@H]2C(=O)N(c3ccc(Br)cc3)C(=O)[C@@H]2C2c3ccccc3C=CN21 (some centres not stated)	none (no result: MEX-5 binding, BCLXL inh, GLD-1 RNA inh, MCL1 BIM primary)
CCOc1ccc(C(=O)Nc2c(C(=O)N3CCC(N4CCCCC4)CC3)oc3ccccc23)cc1	none (no result: MEX-5 binding)
Cn1c(=O)c(=O)n(C)c2cc(S(=O)(=O)CCC(=O)NCc3ccccc3)ccc21	none
CN1c2cccc3cccc(c23)N(C)C1(C)C	none
CC(=O)N[C@@H](C)c1nc2ccccc2n1CCNC(=O)[C@H]1CCCN1c1nc(CN2CCCCC2)cs1	none (no result: eLon inh)
CCN1CCN(C(=O)Cn2nc(C)c3sc4ccccc4c3c2=O)CC1	eLon inh 21 | E coli Lon conf inactive
CCN(CCCNC(=O)CCNC(=O)Cn1cnc2ccccc2c1=O)c1ccccc1	none
Nc1c(Cl)cc(-c2[nH]c3cc(C(=O)NCCO)ccc3c(=O)c2O)cc1Cl	MEX-5 binding inconclusive, eLon inh active | E coli Lon conf 193
Cc1cccc(S(=O)(=O)N2CN(Cc3ccco3)c3nc4ccccc4nc32)c1	eLon inh 59 | E coli Lon conf inactive
O=C(CCl)N1c2ccccc2Oc2ccc3ccccc3c21	eLon inh active (no result: MEX-5 binding, BCLXL inh, GLD-1 RNA inh, MCL1 BIM primary) | E coli Lon conf 24
O=C(Nc1cccc(C(F)(F)F)c1)c1cccnn1	none
ON(CCc1ccccn1)Cc1ccccc1	none (no result: MEX-5 binding, BCLXL inh, GLD-1 RNA inh, MCL1 BIM primary)
CCN1C(=O)[C@@H]2C(C(=O)c3cnccn3)=NN[C@@H]2C1=O	none
CCO[C@@H]1OC(C(=O)N2CCN(Cc3ccccc3)CC2)=C[C@H](c2csc3ccccc23)[C@H]1CCCO	none
